Shown are actives, neighbours in structure and some others; about 3.5% of the full set was active somewhere.
FBW7 activator – FBW7 E3 ligase activators, primary screen, biochemical, AlphaScreen, human | F-box/WD repeat-containing protein 7 (Homo sapiens), Q969H0 | AID 1259310, 2017 | 650,000 compounds, 0.13% hits | AlphaScreen FBW7–phospho-cyclin E peptide binding, activator screen | normalized activity (activation), % at 26.1 µM; in the data active = normalized activity above about 1.9%;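 also: purified mutant Fbw7 with reduced substrate affinity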
MITF inh – MITF inhibitors, primary screen, biochemical, AlphaScreen, human | inhibition, % at 2.6 µM | AlphaScreen MITF homodimerization, bead proximity signal | 650,000 compounds, 0.91% hits; in the data active = inhibition above about 50%;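 also: 0% = vehicle wells with protein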
Target sequence (O75030 whole entry, looked up): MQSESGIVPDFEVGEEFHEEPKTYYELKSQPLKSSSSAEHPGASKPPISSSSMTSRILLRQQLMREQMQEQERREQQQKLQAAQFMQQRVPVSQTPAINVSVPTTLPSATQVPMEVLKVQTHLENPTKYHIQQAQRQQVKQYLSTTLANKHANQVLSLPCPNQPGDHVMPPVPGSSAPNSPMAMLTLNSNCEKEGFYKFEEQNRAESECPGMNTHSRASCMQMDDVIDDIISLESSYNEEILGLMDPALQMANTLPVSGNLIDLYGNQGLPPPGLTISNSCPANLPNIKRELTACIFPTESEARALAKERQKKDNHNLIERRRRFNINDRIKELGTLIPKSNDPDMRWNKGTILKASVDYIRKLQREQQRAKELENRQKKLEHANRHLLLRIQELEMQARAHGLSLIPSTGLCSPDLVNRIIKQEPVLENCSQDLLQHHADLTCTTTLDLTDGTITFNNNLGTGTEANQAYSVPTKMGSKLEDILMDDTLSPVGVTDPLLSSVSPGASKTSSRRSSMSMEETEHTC
TEAD-YAP inh – TEAD-YAP interaction inhibition, primary screen, TEAD-YAP interaction inhibitor project, luminescence, HEK-TIYL cells; TEAD-Gal4/YAP UAS-luciferase luminescence; inhibition, % at 9.12 µM; AID 1259422, 2018; 640,000 compounds, 1.4% hits; in the data active = inhibition above about 32%;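 also: 0% = median of test compound wells and 100% = reference inhibitor wells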
GPR151 ag – activators of human GPR151, primary screen, cell-based, PathHunter beta-arrestin, luminescence | 650,000 compounds, 1% hits | AID 1508602, 2020 | PathHunter beta-arrestin GPR151 cells | activation, % at 11.2 µM; in the data active = activation above about 4.9%;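 also: 0% = median of compound wells and 100% = cells with positive control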
MITF confirm – MITF inhibitors, retest of hits, confirmation, biochemical, AlphaScreen, triplicate | shares compounds with MITF inh | AlphaScreen MITF homodimerization, biotin/His-MITF beads | inhibition, % at 2.6 µM | 4,700 compounds, 16% hits | AID 1259372, 2018;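 active = inhibition above a cutoff derived from the DMSO control wells, cut at about 28% in these data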;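 also: 0% = MITF dimer wells with DMSO only; inhibitors lower the bead chemiluminescence by keeping MITF from dimerizing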
AlphaScreen DR – AlphaScreen optical interference compounds, dose response, counter-screen, biochemical, HTS; shares compounds with MITF inh; AlphaScreen optical interference counterscreen, cell-free; IC50, µM; 480 compounds, 6% hits; AID 1259373, 2018; call rule not given here
AS interf ctr – AlphaScreen optical interference compounds, counter-screen for MITF inhibitor project, biochemical, triplicate; shares compounds with MITF inh; AID 1259376, 2018; LysRS AlphaScreen counterscreen, signal interference; inhibition, % at 2.6 µM; 4,700 compounds, 7.6% hits;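 active = inhibition above a cutoff derived from the DMSO control wells, cut at about 30% in these data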
An asterisk follows results filed as active; . = no result given.

SMILES	FBW7 activator	MITF inh	TEAD-YAP inh	GPR151 ag	MITF confirm	AS interf ctr	others
CCOC(=O)c1[nH]c2c(c1C)C(=O)CC(c1ccc(OCC)c(OC)c1)C2 (stereo not drawn)	0	-9	6	0	.	.
O=[N+]([O-])c1ccc(CN2CCCCCC2)s1	0	4	9	-1	.	.
CSc1ccc(C(=O)O)s1	0	75*	-2	2	35*	7	AlphaScreen DR=>10
CCCN1C(=O)/C(=C/c2ccc(C)o2)SC1=S	0	-3	0	5	.	.
Cc1cccc(Cl)c1OCCOCCNCCO	0	73*	0	0	-4	-8
COc1ccc(S(=O)(=O)Cc2ccccc2)cc1N	0	2	-10	1	.	.
Cc1ccnc(NC(c2cccc(C)n2)c2ccc3cccnc3c2O)c1 (stereo not drawn)	0	26	19	-1	.	.
N#C/C(=C\c1nn(CCO)c(N)c1C#N)c1ccc(Cl)cc1Cl	0	63*	-2	0	-6	-1
c1ccc(-c2cc3c(NCCCN4CCOCC4)ncnc3s2)cc1	0	61*	-7	-1	-1	-3
CN(CCc1ccccn1)Cc1ccccc1Br	0	81*	3	0	1	11
CC(Nc1ccc(C(F)(F)F)cc1[N+](=O)[O-])C(=O)O (stereo not drawn)	0	-2	12	-1	.	.
Cc1ncc(CO)c(/C=N/Nc2ccc(C(F)(F)F)cn2)c1O	-1	58*	30	4	23	100*
OC(CNCCN1CCN(Cc2ccccc2)CC1)COCc1ccccc1 (stereo not drawn)	0	38	-3	-1	.	.
COc1ccc(CN2CCN(C3CCCCC3)CC2)cc1OCc1ccccc1	0	62*	12	-1	-3	-4
CSc1nnc(C)c(=O)n1COC(=O)c1ccccc1I	0	2	7	-1	.	.
N#C/C(=C/Nc1ccccc1F)c1nc(-c2ccc([N+](=O)[O-])cc2)cs1	0	68*	-1	2	0	3
CCOC(=O)c1c(NC(=O)/C=C/C(=O)O)sc(C(=O)Nc2ccccc2)c1C	0	1	-39	2	.	.
Brc1c(OCCCCn2ccnc2)ccc2ccccc12	0	78*	-20	-2	-11	-3
Cn1c(=O)c2c(nc(SCc3ccccn3)n2C)n(C)c1=O	0	13	13	0	.	.
Cc1c(C(=O)N2CCCC(C)C2)sc2ncn(Cc3ccccc3F)c(=O)c12 (stereo not drawn)	0	-3	-1	-1	.	.
COc1cccc(-c2ccc3c(N)c(C(=O)Nc4cc(OC)ccc4OC)sc3n2)c1	0	7	6	0	.	.
CC1CCCCN1C(=O)c1ccc(Oc2cnccn2)cc1 (stereo not drawn)	0	75*	-2	0	4	13
CCCCCOc1ccc(C(=O)Nc2cc(C)on2)cc1	0	6	-14	-2	.	.
COc1cccc(CN2CCN(Cc3cccc(OC)c3OC)CC2)c1OC	0	74*	-2	0	6	10
COc1cc(C(=O)Nc2cccc3ccccc23)c(-n2cnnn2)cc1OC	0	-1	-2	1	.	.
SMILES	FBW7 activator	MITF inh	TEAD-YAP inh	GPR151 ag	MITF confirm	AS interf ctr	others
COC(=O)c1cc(NC(=O)CCS(=O)(=O)c2ccc(OC)cc2)cc(C(=O)OC)c1	0	5	4	1	.	.
CN1CCc2c(sc3ncc4c(=O)[nH]c(=O)[nH]c4c23)C1	1	19	8	-1	.	.
O=C(NC1CCCCC1)c1nn2c(c1Br)NC(c1cccs1)CC2C(F)(F)F (stereo not drawn)	0	60*	-1	1	-9	-9
CCN(CC(=O)Nc1ccccc1C(F)(F)F)CC(=O)NC1CCCc2ccccc21 (stereo not drawn)	0	81*	-6	-1	1	3
N#CCCNc1cc(-c2cccc(C(F)(F)F)c2)nc(-c2cccnc2)n1	0	104*	4	0	1	11
CCOc1ccc(CN2CCN(Cc3cc(OC)c(OC)cc3OC)CC2)cc1	0	74*	0	0	2	8
CCCCNC(=O)c1ccccc1NC(=O)c1ccccc1Br	1	14	7	2	.	.
Cc1ccccc1CN1CCN(C2CCCCCC2)CC1	0	69*	2	0	-8	2
CCC[C@@H]1NC(=O)[C@H]2CN(Cc3cnn(-c4ccccc4OC)c3)CCN2C1=O	1	51*	-2	1	-3	-2
CCN(CC)CCN1CC(c2ccccc2)CC1=O (stereo not drawn)	0	58*	5	0	17	11
COc1cc(CN2CCN(Cc3ccc(SC)cc3)CC2)cc2c1OCO2	0	65*	10	0	12	7
CCc1ccc(NC(=O)C(=O)NNC(=O)c2cccc(OC)c2)cc1	0	14	9	-1	.	.
CN(CCOc1ccc(Cl)cc1)CC(O)c1ccccc1 (stereo not drawn)	0	23	12	0	.	.
O=C(Cn1c(=O)oc2ccccc21)N1CCC(Cn2cnc3ccccc32)CC1	0	53*	4	1	11	14
CCCCN1C(=O)C(=O)N(CC(=O)Nc2ccc(C)c(Cl)c2)C1=O	0	66*	4	0	-12	-5
CCCCC[C@H](O)/C=C/[C@H]1C=CC(=O)[C@@H]1CCCCCCC(=O)NCCCCCNC(=O)CCCCC1SC[C@@H]2NC(=O)N[C@H]12 (stereo partly drawn)	.	124*	.	-2	123*	101*
N/C(=N\N=C\c1c(Cl)cccc1Cl)c1nonc1N	0	8	-58	-4	.	.
O=C(Nc1ccc(N2CCCCC2)cc1)c1cc([N+](=O)[O-])ccc1N1CCOCC1	0	11	7	0	.	.
Cc1nc(C)c(C(=O)Nc2ccc(Br)cc2)o1	0	56*	2	-1	7	21
COc1cc(OC)cc(C(=O)NNS(=O)(=O)c2ccc(F)cc2)c1	0	-8	5	-1	.	.
O=C(CN1CCN(CC(=O)c2ccco2)CC1)NCc1ccccc1Cl	0	66*	-12	0	9	18
COc1ccccc1OCC(=O)N1CCC2(CC1)OCc1cccc(OC)c1O2	0	12	20	3	.	.
CCS(=O)(=O)c1c(S(=O)(=O)CC)c2ccc(C(N)=O)cn2c1C(=O)OC	0	-4	-14	1	.	.

Assay outcomes: PubChem BioAssay, The Scripps Research Institute Molecular Screening Center
